The results in this text go back to PubChem BioAssay AID1578 (Sanford-Burnham Center for Chemical Genomics, 2009).

Out of some 290,000 compounds screened, about 3,000 (1%) were called active. Rule as the data show it: active = inhibition mostly above about 36% (no sharp cut-off); inactive = mostly below about 34%. This excerpt belongs to a sample that is enriched for actives.

The assay in a line: inhibition of NOD1-driven NF-kB reporter – cell-based, luminescence, uHTS, primary screen (AID 1578).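 Also: HEK-293T reporter cells stimulated with the NOD1 agonist gamma-tri-DAP.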 As to conditions: NOD1-driven NF-kB luciferase reporter cells, at 4 µM, active compounds read high.
The inhibition is the relative decrease from the control value, in per cent. `O=c1ccc(-c2ccccc2)n[nH]1`: the inhibition was -29% (inactive).

`O=C1N2c3ccccc3CCc3cccc(c32)C1(O)C(F)(F)F` (centres undefined): the inhibition was -26.6% (inactive).

On to `CC(Oc1ccccc1)C(=O)N=Nc1c(O)[nH]c2ccc(Br)cc12` (centres undefined), for which the inhibition is -9.4% (inactive). Turning to `Cn1cnnc1SCc1ccc(C#N)cc1Cl`, the inhibition was -35.4% (inactive). As to `Cc1cccc(Nc2nc(N)nc(CN3CCN(C)CC3)n2)c1`, the inhibition was -6.7% (inactive). With `CCOC(=O)CNC(=O)c1cc(-c2ccc3c(c2)OCCO3)oc1C`, the inhibition was -24% (inactive). With `COc1cc(C(=O)NS(=O)(=O)c2ccccc2C)ccc1Cc1cn(C)c2ccc(NC(=O)OC3CCCC3)cc12`, the inhibition was 39.2% (active). With `CC(=O)Nc1ccc2[nH]c3ccccc3c2c1` the figure was -15.1% (inactive); with `O=C1c2ccccc2-c2onc3c(Oc4ccccc4)cc(O)c1c23`, -15.3% (inactive); with `O=[N+]([O-])c1ccccc1S(=O)(=O)c1ccccc1`, -2.8% (inactive). Consider `COc1ccc(Nc2ncc(C(=O)N3CCN(c4ccccc4OC)CC3)c3ccccc23)cc1`, for which the inhibition was 52.5% (inactive). On to `CC(C)(C)S(=O)(=O)/C(C#N)=C/c1sccc1C1OCCO1`, for which the inhibition is -9.6% (inactive). Turning to `Cc1cccc(N(Cc2ccccc2)C(=O)CCl)c1`, the inhibition is -31.5% (inactive).

Consider `CCOc1ccc(-c2c(=O)n(OCC)c3ccccc3[n+]2[O-])cc1`, for which the inhibition is 3.2% (inactive).

`CCCCC(=O)N/N=C(/C)C1=C(C)C(C)(C)OC1=O`: the inhibition is -20.4% (inactive). With `COc1ccccc1CNC(=O)c1ccccc1OC` the figure was -29.5% (inactive); with `COC(=O)c1cccc(Cn2cc([N+](=O)[O-])cn2)c1`, -7.1% (inactive); with `COc1cc(/C=C/C(=O)OCC(=O)Nc2cc(C)c(C)cc2[N+](=O)[O-])ccc1O`, -8.4% (inactive).

In the case of `O=C(c1cc2ccccc2oc1=O)N(c1ccccc1)C1C=CS(=O)(=O)C1` (centres undefined), the inhibition was 5.4% (inactive). With `COc1ccccc1-c1cnnc(N/N=C/c2ccc(-c3cccc(Br)c3)o2)n1` the figure was 52.2% (active); with `Cc1nc2cc(CO)ccc2n1C`, -15.3% (inactive); with `CC(C)N1C(=O)S/C(=C/c2ccc(Sc3nc4ccccc4[nH]3)o2)C1=O`, 50.1% (inactive). Regarding `CC(NC(=O)CCc1c[nH]c2ccccc12)c1ccccc1` (centres undefined), the inhibition is -38.3% (inactive). Turning to `Cc1nc2ccc(NC(=O)c3ccc(Cl)c(S(=O)(=O)N(C)c4ccccc4)c3)cc2s1`, the inhibition is 51.8% (inactive).

Consider `COc1ccc(-c2nc(-c3ccccn3)no2)cc1`, for which the inhibition is 99% (active). In the case of `COc1ccc(C(C)=O)cc1CSc1ncccn1`, the inhibition was -32.9% (inactive).

For `COc1cc(/C=C/C(=O)c2ccc3c(c2)OCO3)cc(Cl)c1O`, the inhibition is 13.2% (inactive). Consider `COC(=O)c1cccc(NC(=O)NC(=O)c2ccccc2Cl)c1`, for which the inhibition was 30% (active). For `COc1ccc(-c2cn[nH]c2-c2ccc(OCc3ccccc3)cc2O)cc1OC`, the inhibition is 28.5% (inactive). Take `CCOC(=O)C1=C(C)NC(=O)NC1c1cc2c(cc1Br)OCO2` (centres undefined): the inhibition is -20.8% (inactive). Regarding `O=[N+]([O-])c1cc(Cc2ccccc2)cc(C=Nc2ccc(N3CCOCC3)cc2)c1O`, the inhibition was 34% (inactive). On to `COc1ccc(-c2cc(-c3ccccc3)nc(SC(C)C(=O)O)c2C#N)cc1` (centres undefined), for which the inhibition was -21.4% (inactive). `CC(=O)NC1(c2ccccc2)CCN(c2cc(C)nc(-c3ccccc3)n2)CC1`: the inhibition is 52.2% (active).

In the case of `O=C(Nc1ccccn1)N1CCOCC1`, the inhibition is -28.5% (inactive). With `COc1cccc(NS(=O)(=O)c2cc3c(cc2C)N(C)CCO3)c1`, the inhibition is -2.7% (inactive). Consider `O=C(O)c1ccc(S(=O)(=O)c2ccc3c(c2)C(=O)N(c2ccc(O)cc2)C3=O)cc1`, for which the inhibition is -1.2% (inactive). As for `Cc1nn(Cc2ccc(C(=O)N3CCN(C(=O)c4ccco4)CC3)o2)c(C)c1[N+](=O)[O-]`, the figure is -22.1% (inactive). Regarding `O=C(CCCN1C(=O)/C(=C/c2cccs2)SC1=S)Nc1cccc(C(=O)O)c1`, the inhibition was -20.6% (inactive). With `CCN1CCc2c(OCc3ccc(C)cc3)cccc2C1=O` the figure was 2.6% (inactive). As for `CNCCCC1Sc2ccccc2Oc2ccccc21` (centres undefined), the figure is -31.7% (inactive); as for `O=C(Nc1ccccc1)c1ccc(Nc2c([N+](=O)[O-])cc([N+](=O)[O-])c3ccccc23)cc1`, -8.1% (inactive). As to `COc1cccc(C(=O)C2CCCN(C(=O)CCC3=NNC(=O)CC3)C2)c1` (centres undefined), the inhibition was -14.9% (inactive). For the compound `CCOC(=O)C1CCN(C(=O)CN(c2cc(Cl)ccc2OC)S(=O)(=O)c2ccccc2)CC1`, the inhibition is -33.5% (inactive).

As to `COCCCN=C1NN=C(c2cc(C)n(-c3ccccc3F)c2C)CS1`, the inhibition was 10.1% (inactive). Take `Cc1[nH][nH]c(=O)c1C(c1c(C)[nH][nH]c1=O)c1cn(Cc2ccc(Cl)c(Cl)c2)c2ccccc12`: the inhibition is -18.9% (inactive).

As to `Cc1ccc(Cn2nnc3c(=O)n(Cc4cc(C)ccc4C)cnc32)cc1`, the inhibition was -9.7% (inactive). For `CC(=O)c1c(C)[nH]c(C(=O)OCC(=O)Nc2ccccc2Cl)c1C`, the inhibition was 51.1% (active).

With `CC(=O)Nc1ccc(S(=O)(=O)Nc2ccc3c(c2)OCCO3)cc1`, the inhibition was -25% (inactive). `CCC(C(=O)O)N1C(=O)C2CCCCC2C1=O` (centres undefined): the inhibition is 4.4% (inactive). For the compound `N#Cc1c(Nc2ccccc2)sc(C(=O)c2ccc(F)cc2)c1N`, the inhibition is 5.2% (inactive). As for `COc1ccc(OCc2cccc(C(=O)Nn3cc([N+](=O)[O-])cn3)c2)cc1`, the figure is 50.9% (active); as for `O=C(N/N=C/C=C\c1ccccc1[N+](=O)[O-])c1ccncc1`, -7.4% (inactive); as for `O=C1COc2ccc(S(=O)(=O)NCc3ccccc3)cc2N1`, -13.7% (inactive). As for `Nc1ncnc(NCc2ccccc2)c1[N+](=O)[O-]`, the figure is 37.6% (inactive); as for `CCOC(=O)c1cnn(-c2ccc(C(F)(F)F)cn2)c1N`, -92.9% (inactive); as for `Cc1cccc(/C=N/Nc2ccc3ccccc3n2)c1`, 63.5% (active).

Take `O=C(CCl)N1c2ccccc2CCc2ccccc21`: the inhibition was 94.7% (active). Regarding `O=C(CSc1cccc2cccnc12)OCC(=O)c1ccccc1`, the inhibition was -30.2% (inactive). Regarding `C=CCNC(=O)[C@@H]1CSC2c3ccc(OC)c(OC)c3C(=O)N21` (some centres undefined), the inhibition was -8.1% (inactive). As for `CCOC(=O)C(=Cc1c[nH]c2ccc(S(=O)(=O)N(C)C)cc12)C(=O)OCC`, the figure is 43.9% (active); as for `C[C@@H]1ON(C2CCCCC2)[C@H]2c3nc4ccccc4n3C[C@@H]12`, -10.2% (inactive); as for `CCCNC(=O)c1ccc(N2CCC3(CC2)CC(c2ccccc2)=NO3)c(NC(=O)c2cccc(OC)c2)c1`, 77.4% (active). As to `Cc1ccc2occ(/C=N/NC(=O)c3ccccc3C)c(=O)c2c1`, the inhibition is 49% (active). On to `CN1c2cccc3cccc(c23)N(C)C1(C)C`, for which the inhibition was 9.4% (inactive).

With `Oc1ccc(Br)cc1-c1ccnn1-c1ccccc1`, the inhibition was 82.1% (active). In the case of `Cc1cc(=O)n2[nH]c(C)c(-c3ccccc3)c2n1`, the inhibition was -4.2% (inactive). Take `Cc1ccc(N=Nc2c(N)[nH]n3c(=O)cc(C)nc23)cc1`: the inhibition was -20.5% (inactive). For `O=C(Oc1ccc(Cl)c2cccnc12)c1cccc([N+](=O)[O-])c1`, the inhibition is -6.9% (inactive). `O=C(CCS(=O)(=O)Cc1ccccc1)Nc1nncs1`: the inhibition was 103% (active). On to `CC(=O)N1c2ccccc2C(C)(c2ccccc2)CC1(C)C` (centres undefined), for which the inhibition is 0.7% (inactive). Turning to `C/C(=N\Nc1ccc(C(=O)O)cc1)c1ccc(Br)cc1`, the inhibition was 5% (inactive). Take `CCNC(=S)N/N=C(\C)c1ccc2ccccc2c1OC(F)F`: the inhibition is -20.3% (inactive). For the compound `CSCC(=O)N1CCC(Oc2cccc(C(=O)NCc3ccccn3)c2)CC1`, the inhibition is -24% (inactive).

`O=C(NCc1nc(-c2ccc(C(F)(F)F)cc2)no1)Nc1ccc(OC(F)(F)F)cc1`: the inhibition is 5.1% (inactive). As to `Cc1ccc(C2CC(c3cccs3)=NN2C(=O)CCl)cc1` (centres undefined), the inhibition was 95.3% (active). Turning to `O=C(CC1Sc2ccccc2NC1=O)OC(C(=O)NCCc1ccccc1)c1cccnc1` (centres undefined), the inhibition was 3.7% (inactive). As for `CCOC(=O)COn1c(=O)c(-c2ccccc2)[n+]([O-])c2ccccc21`, the figure is 0.2% (inactive); as for `CCNC(=O)C1CCCc2c1[nH]c1ccc(Cl)cc21` (centres undefined), -25.3% (inactive). Take `CC1=CC(C)(C)N(C(=O)CN2C(=O)CCC2=O)c2ccc(C)cc21`: the inhibition is -11.3% (inactive). For `C=CCn1c(C)cc(C2=NNC(=NCc3ccccc3)SC2)c1C`, the inhibition is -61.6% (inactive).

For the compound `Cc1ccc(C)c(NC(=O)C2CCCN(S(=O)(=O)c3c(C)noc3/C=C/N(C)C)C2)c1` (centres undefined), the inhibition is -11.5% (inactive). With `COc1ccc(-c2csc3ncnc(Nc4ccc(O)cc4)c23)cc1` the figure was 15.8% (inactive); with `CCN(C(=O)COC(=O)/C=C/c1cccc(Br)c1)C1CCS(=O)(=O)C1` (centres undefined), -18.9% (inactive).

For `CCOC(=O)c1c(-c2ccc(C)o2)csc1NC(=S)NC(=O)c1ccc(F)cc1`, the inhibition was 37.3% (inactive). For `Cc1ccc(-c2cc(C(F)(F)F)c(C#N)c(=O)[nH]2)cc1`, the inhibition is 1.8% (inactive). In the case of `COc1ccc(C(CC(=O)c2ccc(C)cc2)C(C#N)C#N)cc1OC` (centres undefined), the inhibition is 80.7% (active).

In the case of `Cc1oc(-c2ccccc2Cl)nc1CSCC(=O)O`, the inhibition is -4.9% (inactive). For `CC(C(=O)NC1CCCC1)N(C(=O)Cn1nnc(-c2ccc(F)cc2)n1)c1ccccc1F` (centres undefined), the inhibition is 82.7% (active). In the case of `C(=C1/CCCC2=C1Nc1ncnn1C2c1ccccc1)/c1ccccc1` (centres undefined), the inhibition is 3.1% (inactive). For the compound `COc1ccc(-c2cn3c4c(sc3n2)CCCC4)cc1`, the inhibition was 1.4% (inactive). On to `c1ccc(OCc2nnc3sc(C4COc5ccccc5O4)nn23)cc1` (centres undefined), for which the inhibition is 1.5% (inactive).

`CCCN1CN(Cc2ccccc2)CNC1=S`: the inhibition was -23.1% (inactive). With `O=C(O)CC(C(=O)O)N1C(=O)/C(=C/C=C/c2ccco2)SC1=S` (centres undefined) the figure was -8.8% (inactive). Take `Cc1c(CBr)[n+](=O)c2c(n1[O-])C(Br)CCC2Br` (centres undefined): the inhibition was -9.7% (inactive).
